Calls of active or inactive are those of the source. The calls were made as follows: active = hit-call score of the fitted dose curve at least 0.9, where 1 is the maximum; inactive = score below 0.9.
What was measured:
Settings in all cases: mRNA level, 48 h; actives raise or lower the signal
[1] = read-out: Cytochrome P450 7A1 (Homo sapiens) (UniProt P22680); assay: LTEA_HepaRG_CYP7A1: Life Technologies and Expression Analysis (LTEA) Assay for Cytochrome P450 7A1 (CYP7A1) using HepaRG (AID 2283496)
Outline: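 Gene expression endpoint in human HepaRG liver cells treated for 48 h with test chemicals (up to 100 uM, 0.5% DMSO). Values come from bidirectional concentration-response fitting versus DMSO.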

[2] = read-out: Glutathione S-Transferase (GSTA2), GSTA2 (gene 2939); assay: LTEA_HepaRG_GSTA2: Life Technologies and Expression Analysis (LTEA) Assay for Glutathione S-Transferase (GSTA2) using HepaRG (AID 2283497)
Outline: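 Differentiated human HepaRG cells were exposed in duplicate for 48 h in serum-free induction medium, 8 points from 100 uM top in half-log steps, 0.5% DMSO. GSTA2 mRNA was measured by TaqMan qRT-PCR, normalized to ACTB, GAPDH and POLR2A; bidirectional fit versus DMSO.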

[3] = read-out: Glutamate-cysteine ligase catalytic (GCLC), GCLC (gene 2729); assay: LTEA_HepaRG_GCLC: Life Technologies and Expression Analysis (LTEA) Assay for Glutamate-cysteine ligase catalytic (GCLC) using HepaRG (AID 2283498)
Outline: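 Differentiated HepaRG cells exposed 48 h in serum-free induction medium, eight-point half-log series topping at 100 uM in 0.5% DMSO, duplicates. GCLC mRNA by qRT-PCR normalized to ACTB, GAPDH and POLR2A, fitted bidirectionally versus DMSO.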

[4] = read-out: growth arrest and DNA damage 45 (GADD45G), GADD45G (gene 10912); assay: LTEA_HepaRG_GADD45G: Life Technologies and Expression Analysis (LTEA) Assay for growth arrest and DNA damage 45 (GADD45G) using HepaRG (AID 2283499)
Outline: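 GADD45G transcript level by qRT-PCR (housekeeping-normalized: ACTB, GAPDH, POLR2A) after 48 h chemical treatment of a single HepaRG lot in serum-free induction medium; eight-point half-log series up to 100 uM in 0.5% DMSO, duplicates, up- or down-regulation scored.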

[5] = read-out: Glutamate-cysteine ligase regulatory (GCLM), GCLM (gene 2730); assay: LTEA_HepaRG_GCLM: Life Technologies and Expression Analysis (LTEA) Assay for Glutamate-cysteine ligase regulatory (GCLM) using HepaRG (AID 2283500)
Outline: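 Human liver HepaRG cultures receive test chemicals for 48 hours at up to 100 uM in 0.5% DMSO. GCLM expression is measured by qRT-PCR and analysed for increases or decreases against vehicle.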

[6] = read-out: Glutathione S-transferase M3 (GSTM3), GSTM3 (gene 2947); assay: LTEA_HepaRG_GSTM3: Life Technologies and Expression Analysis (LTEA) Assay for Glutathione S-transferase M3 (GSTM3) using HepaRG (AID 2283501)
Outline: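 GSTM3 transcript levels came from Fluidigm TaqMan qRT-PCR normalized to three housekeeping genes, fitted in both directions against DMSO. HepaRG cultures received chemicals for 48 h in serum-free induction medium (0.5% DMSO), 8 half-log concentrations up to 100 uM, duplicate.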

[7] = read-out: Heat shock 70 kDa protein 1 (HSPA1A), gene 3303; assay: LTEA_HepaRG_HSPA1A: Life Technologies and Expression Analysis (LTEA) Assay for Heat shock 70 kDa protein 1 (HSPA1A) using HepaRG (AID 2283502)
Outline: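 HSPA1A induction in human HepaRG liver cells is measured after 48 h of chemical treatment (100 uM maximum, 0.5% DMSO vehicle). Expression comes from qRT-PCR normalized to endogenous controls.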

[8] = read-out: Hypoxia-inducible factor 1-alpha (Homo sapiens) (UniProt Q16665); assay: LTEA_HepaRG_HIF1A: Life Technologies and Expression Analysis (LTEA) Assay for Hypoxia-inducible factor 1 (HIF1A) Trancription factor using HepaRG (AID 2283503);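 also: HIF1A transcript by TaqMan qRT-PCR normalized to ACTB GAPDH and POLR2A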
Outline: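 HepaRG, 48 h exposure, 8-pt half-log series from 100 uM, 0.5% DMSO vehicle, duplicates. Readout: HIF1A transcript by qRT-PCR (Fluidigm array), housekeeping-normalised. Bidirectional curve fit vs DMSO baseline.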

[9] = read-out: 3-Hydroxy-3-Methylglutaryl-CoA Synthase 2 (HMGCS2), HMGCS2 (gene 3158); assay: LTEA_HepaRG_HMGCS2: Life Technologies and Expression Analysis (LTEA) Assay for 3-Hydroxy-3-Methylglutaryl-CoA Synthase 2 (HMGCS2) using HepaRG (AID 2283504)
Outline: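 Readout is HMGCS2 transcript by qRT-PCR, housekeeping-normalised (ACTB/GAPDH/POLR2A) and fitted bidirectionally against 0.5% DMSO. Differentiated HepaRG cells received chemicals 48 h, duplicate wells, eight half-log concentrations topping at 100 uM.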

HGF (gene 3082) = assay: LTEA_HepaRG_HGF: Life Technologies and Expression Analysis (LTEA) Assay for Hepatocyte Growth Facto (HGF) using HepaRG (AID 2283505)
Outline: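 HGF transcript was quantified by TaqMan qRT-PCR against three housekeeping genes after 48 h treatment of HepaRG cells. Exposure ran in duplicate over eight half-log steps topping at 100 uM in 0.5% DMSO vehicle.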

Measured: outcome

Chain of Hypoxia-inducible factor 1-alpha (Homo sapiens) (Q16665 whole entry, looked up): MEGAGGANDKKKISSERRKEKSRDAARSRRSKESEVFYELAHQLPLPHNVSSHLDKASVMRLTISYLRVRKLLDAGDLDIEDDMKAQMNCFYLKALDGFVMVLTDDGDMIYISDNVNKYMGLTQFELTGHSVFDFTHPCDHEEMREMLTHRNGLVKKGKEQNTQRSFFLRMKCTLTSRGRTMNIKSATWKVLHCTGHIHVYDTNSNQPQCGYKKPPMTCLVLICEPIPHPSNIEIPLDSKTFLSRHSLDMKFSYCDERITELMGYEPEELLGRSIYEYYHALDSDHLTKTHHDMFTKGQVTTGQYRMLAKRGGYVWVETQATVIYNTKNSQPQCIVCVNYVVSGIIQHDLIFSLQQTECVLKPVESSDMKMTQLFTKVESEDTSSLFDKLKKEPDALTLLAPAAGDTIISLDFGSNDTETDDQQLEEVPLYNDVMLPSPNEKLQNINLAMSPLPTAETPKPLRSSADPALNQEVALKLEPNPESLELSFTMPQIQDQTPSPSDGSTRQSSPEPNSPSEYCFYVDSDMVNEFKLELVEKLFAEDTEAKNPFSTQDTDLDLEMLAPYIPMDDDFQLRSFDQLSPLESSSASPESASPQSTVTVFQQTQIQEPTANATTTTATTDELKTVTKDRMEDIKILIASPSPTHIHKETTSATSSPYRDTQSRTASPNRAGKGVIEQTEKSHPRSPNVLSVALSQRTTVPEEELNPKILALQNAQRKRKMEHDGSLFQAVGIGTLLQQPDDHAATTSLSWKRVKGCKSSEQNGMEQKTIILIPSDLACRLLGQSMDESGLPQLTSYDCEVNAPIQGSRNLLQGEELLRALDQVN

Nc1ccc(C(=O)O)cc1
inactive: all assays above

Cc1ccc([N+](=O)[O-])cc1N
inactive: all assays above

C1CNCCN1
inactive: all assays above
